PubChem BioAssay (NCI)
The panel holds about 83,000 compounds, 20% with a hit somewhere; the sample as a whole holds those more often.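 The test compound was applied at a single concentration to cells in 96-well plates for 48 hours, and percent growth was recorded.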 Active and inactive are the calls of the source. The calls were made as follows: active = growth percent below 10; inactive = the rest.

system: HL-60(TB) leukemia; test: NCI-60 one-dose screen, 48 h (100 = growth as untreated, 0 = no growth, -100 = all killed); settings: 10 µM unless noted

Structure (SMILES) | growth
S=c1cc(S)c2cc(Br)ccc2[nH]1 | 101% (inactive)
N#Cc1c(-c2ccc(Cl)cc2)cc(-c2cc(O)ccc2O)nc1N | 68.2% (inactive)
O=c1c2sc3ncc(Cl)cc3c2nnn1-c1cccc(Cl)c1 | 91.8% (inactive)
Cn1nc(C(F)(F)F)cc1-c1cc(Cl)c(OCc2ccc(Cl)cc2)c(-c2ccc(Cl)c(C(F)(F)F)c2)c1O | -24.3% (active)
CC(=O)O[C@]1(C)CC[C@H]2[C@H](CNCCc3ccc(Cl)cc3)C(=O)O[C@@H]2C2=C(C)C(=O)C[C@H]21 | 89.2% (inactive)
CCCCC[C@H]1C/C=C2/C(=O)C(Cl)=C[C@@H]2C/C=C\CCCC(=O)O[C@@H](CCCCC)C/C=C2/C(=O)C(Cl)=C[C@@H]2C/C=C\CCCC(=O)O1 | -19.1% (active)
Cc1[nH]n(C(N)=S)c(=O)c1N=Nc1ccc(S(=O)(=O)Nc2ccncn2)cc1 | 103% (inactive)
C#CC(F)(F)[C@]1(O)CCC2C3CCC4=CC(=O)CCC4=C3[C@@H](c3ccc(N(C)C)cc3)C[C@@]21C (stereo partly specified) | 56% (inactive)
Cc1c2ccccc2nc2cc3c(cc12)[C@H]1CC[C@]2(C)C(=O)CC[C@H]2[C@@H]1CC3 | 97.1% (inactive)
CN1CCCN(C(c2ccccc2)c2ccc(Cl)cc2)CC1 (stereo unspecified) | 93.5% (inactive)
O=c1[nH]nc(-c2ccccc2)c2sc3ncc(-c4ccc(Br)cc4)n3c12 | 12.7% (inactive)
